Measurements reported in the supplement of paper PMC4166925.
± gives the standard deviation of the averaged measurements. In all, about 33,000 sequences were measured (“E-score (dimensionless, -0.5 to 0.5)”: median about -0.049, highest 2% from about 0.37 on). This is one part of a sample in which the highest values are shown more often than they occur.

Each sequence was assayed on T1, PmTbr T-box DNA-binding domain (GST fusion) (assay: PBM E-score of 8-mer (E-score (dimensionless, -0.5 to 0.5)); Tbr is Tbrain of the sea star Patiria miniata (Pm) or the sea urchin Strongylocentrotus purpuratus (Sp); higher = stronger binding preference). Conditions: the construct has about 5 more residues each side.
T1 sequence: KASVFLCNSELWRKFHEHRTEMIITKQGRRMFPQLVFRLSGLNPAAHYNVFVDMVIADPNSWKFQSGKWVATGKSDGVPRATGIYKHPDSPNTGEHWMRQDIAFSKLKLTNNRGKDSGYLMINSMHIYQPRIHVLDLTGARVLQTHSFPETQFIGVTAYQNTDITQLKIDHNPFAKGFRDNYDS
Method: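 Universal protein-binding microarray (Agilent AMADID 016060, 60-bp probes with a 35-bp variable region) incubated with 200 nM GST-fused Patiria miniata Tbr T-box DNA-binding domain (residues 272-466) in PBS pH 7.5. Scored for every ungapped 8-mer (given with its reverse complement) by the Universal PBM Analysis Suite as E-score (modified Wilcoxon-Mann-Whitney enrichment, range -0.5 to 0.5; >0.45 counts as bound) and Z-score of median probe intensity. Two replicate arrays (datasets 1 and 2).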
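Further: 200 nM protein in PBS on universal arrays averaged over duplicate arrays.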

| Sequence | PBM E-score of 8-mer |
| --- | --- |
| ATGTGTCG | 0.402 ± 0.0094 |
| ACGACACG | 0.225 ± 0.062 |
| CGGTGAGA | 0.236 ± 0.0071 |
| AAGGTGTG | 0.4811 ± 0.0016 |
| CCTTCACG | 0.213 ± 0.0063 |
| ACACGTTG | 0.374 ± 0.0049 |
| TAGTGAAA | 0.144 ± 0.048 |
| AACACGAG | 0.132 ± 0.0066 |
| AGCGAACG | 0.0481 ± 0.02 |
| GCCACTAA | 0.153 ± 0.019 |
| ACAAGGTC | 0.1572 ± 0.00086 |
| CGGGTGTA | 0.0538 ± 0.035 |
| ACACTTGA | 0.369 ± 0.029 |
| CTATCACC | 0.431 ± 0.0063 |
| CGGTGACA | 0.333 ± 0.0054 |
| GGTACGAC | -0.0493 ± 0.042 |
| GAACGCTA | 0.0135 ± 0.049 |
| ACCAGGTG | 0.369 ± 0.028 |
| GCACCTGA | 0.391 ± 0.024 |
| AAAGTGTC | 0.4215 ± 0.0027 |
| ACACGTGC | 0.387 ± 0.023 |
| CCGTGAAA | 0.222 ± 0.019 |

| Sequence | PBM E-score of 8-mer |
| --- | --- |
| AGCCTCCT | -0.194 ± 0.057 |
| CGTGCGGA | 0.0633 ± 0.03 |
| CGCACCGA | 0.0275 ± 0.11 |
| AAACCAAG | -0.0652 ± 0.0092 |
| CAGTGACA | 0.338 ± 0.0041 |
| CTAGTGCA | 0.173 ± 0.0046 |
| AGACCACT | -0.234 ± 0.093 |
| AGTTGTCG | 0.309 ± 0.0099 |
| ACGTGTTA | 0.442 ± 0.015 |
| ACACACCA | 0.285 ± 0.011 |
| AAATTAGC | 0.24 ± 0.01 |
| ATTCACAA | 0.247 ± 0.024 |
| AACCTTGG | -0.183 ± 0.041 |
| GACACCCC | 0.409 ± 0.031 |
| AGCGAAAA | 0.0819 ± 0.093 |
| GTGCTAGA | 0.382 ± 0.0098 |
| AACGCCTC | 0.362 ± 0.007 |
| GTATTCGA | 0.0428 ± 0.0073 |
| AACACAGC | 0.0601 ± 0.048 |
| ACGCTAAT | 0.114 ± 0.018 |
| AGGCGACA | 0.3974 ± 0.0038 |
| GATTTTGC | 0.189 ± 0.061 |

| Sequence | PBM E-score of 8-mer |
| --- | --- |
| CCTCACCA | 0.141 ± 0.045 |
| GTGTGTAA | 0.214 ± 0.022 |
| AGTGCGTA | 0.146 ± 0.048 |
| CCTGTCAC | 0.3665 ± 0.0036 |
| TCGTGTCA | 0.305 ± 0.0037 |
| CACCTTGG | 0.45511 ± 0.00014 |
| ATGTGTCA | 0.4653 ± 0.0037 |
| AGGAAGGG | -0.28 ± 0.01 |
| GACGACAC | 0.305 ± 0.034 |
| AAGGTTAC | -0.145 ± 0.017 |
| AGTAGGTA | -0.0493 ± 0.079 |
| CTTGCTCA | 0.0359 ± 0.0032 |
| AGTGAGAC | 0.251 ± 0.023 |
| AGGCGAAA | -0.0128 ± 0.028 |
| ATTGTTAC | 0.194 ± 0.057 |
| TCGCTAAA | 0.163 ± 0.043 |
| AAACACCC | 0.227 ± 0.027 |
| AGTTGACC | -0.231 ± 0.009 |
| GAACCGTC | -0.07 ± 0.048 |
| ATGTAGAC | -0.237 ± 0.043 |
| CGTGTCCA | 0.00534 ± 0.099 |
| GCTGTGAC | 0.208 ± 0.037 |

| Sequence | PBM E-score of 8-mer |
| --- | --- |
| CCACTTTC | 0.104 ± 0.06 |
| ACGGCCTC | -0.166 ± 0.071 |
| CCCGACCA | -0.0729 ± 0.075 |
| CTCTCACC | 0.383 ± 0.0077 |
| CGACTTCC | -0.183 ± 0.002 |
| CTTACACC | 0.395 ± 0.013 |
| ACCTCTTG | 0.138 ± 0.027 |
| GACACCTA | 0.48906 ± 2.8e-05 |
| GTGGGCCA | -0.191 ± 0.031 |
| AGAGTTGA | 0.0684 ± 0.016 |
| ACAGTGTA | 0.0105 ± 0.032 |
| ACAGTGTC | 0.238 ± 0.0038 |
| AGCCACGG | -0.119 ± 0.013 |
| ACTTGGAA | -0.1519 ± 0.00037 |
| AACCTCCG | 0.0421 ± 0.042 |
| CGCAACAG | 0.0766 ± 0.031 |
| ACCTAAGT | 0.0966 ± 0.0054 |
| ACTTTTAC | -0.0251 ± 0.02 |
| GTACTTAA | -0.16 ± 0.011 |
| AGCGTGAC | 0.3524 ± 0.0023 |
